# According to PubChem BioAssay (Tox21):
# Records with an inconclusive call do not appear. Entries that show only a call come without a potency. Some structures have more than one record in an assay (separate samples or runs), and their calls can disagree. Unmarked numbers belong to inactive results. The source made the active and inactive calls. Unless noted, calls come from the whole dose curve; as a rule, active = well fitted curve in the direction sought with a large enough effect in the repeat runs; inconclusive = weak or mixed curves; inactive = no such curve, though single readings can be large; an effect the other way counts as inactive or inconclusive.
# Tests used:
# [1] = qHTS assay to identify small molecule antagonists of the thyroid receptor (TR) signaling pathway (AID 743065); note: nearly all actives have a fitted effect of over 55% in size; note: potency is the fitted concentration of half-maximal effect
# In short: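 Antagonism measured as loss of luciferase signal in GH3 cells stably carrying a TRE-luciferase reporter, co-treated with compound and T3 (1 nM final) for 23.5 h at 37 C. Viability was read in the same well by CellTiter-Fluor.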
# [2] = test system: thyroid hormone receptor (rat, GH3 cells); assay: qHTS assay to identify small molecule agonists of the thyroid receptor (TR) signaling pathway (AID 743066; calls by dose curve)
# [3] = qHTS assay to identify small molecule antagonists of the estrogen receptor alpha (ER-alpha) signaling pathway - cell viability counter screen (AID 743074; calls by dose curve;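 note: HEK293 cells carrying ER-alpha-UAS-bla reporter stimulated with 17beta-estradiol; nearly all actives have a fitted effect of over 45% in size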)
# [4] = qHTS assay to identify small molecule antagonists of the estrogen receptor alpha (ER-alpha) signaling pathway using the BG1 cell line - cell viability counter screen (AID 743081);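 note: compound given together with 17beta-estradiol as the ER stimulus; nearly all actives have a fitted effect of over 45% in size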; note: potency is the fitted concentration of half-maximal effect; for activity change, negative = cytotoxicity: series mostly up to about 70 µM
# [5] = target: Aromatase (Homo sapiens) (UniProt P11511); assay: qHTS assay to identify aromatase inhibitors (AID 743083); note: nearly all actives have a fitted effect of over 55% in size; note: potency is the fitted concentration of half-maximal effect
# [6] = target: Estrogen receptor (Homo sapiens) (UniProt P03372); assay: qHTS assay to identify small molecule antagonists of the estrogen receptor alpha (ER-alpha) signaling pathway (AID 743069; active = well fitted curve in the direction sought with a large enough effect in the signal ratio in the repeat runs, not every such curve was filed as active; the % refers to the signal ratio)
# In short: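 Compound effects are measured against 17beta-estradiol stimulation in HEK293 cells with a UAS-controlled beta-lactamase reporter for ER-alpha. Exposure lasts 18 hr at 37C; LiveBLAzer B/G FRET substrate follows for 2 hr at room temperature.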
# [7] = target: Estrogen receptor (Homo sapiens) (UniProt P03372); assay: qHTS assay to identify small molecule agonists of the estrogen receptor alpha (ER-alpha) signaling pathway (AID 743075; calls by dose curve)
# [8] = target: Estrogen receptor (Homo sapiens) (UniProt P03372); assay: qHTS assay to identify small molecule agonists of the estrogen receptor alpha (ER-alpha) signaling pathway using the BG1 cell line (AID 743079); note: nearly all actives have a fitted effect of over 20% in size; note: potency is the fitted concentration of half-maximal effect
# [9] = qHTS assay to identify small molecule antagonists of the estrogen receptor alpha (ER-alpha) signaling pathway using the BG1 cell line (AID 743080; calls by dose curve;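 note: BG1 cells stimulated with 17beta-estradiol alongside compound; nearly all actives have a fitted effect of over 25% in size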; note: potency is the fitted concentration of half-maximal effect; for activity change, negative = inhibition: series mostly up to about 70 µM)
# In short: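 BG1-Luc-4E2 cells (endogenous full-length ER-alpha, 4xERE luciferase) hormone-starved 5 days in charcoal-stripped FBS, plated 4,000/well for 24 h, then compound plus 17beta-estradiol for 21.5 h at 37 C; ONE-Glo luminescence read.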
# Chain of Aromatase (Homo sapiens) (P11511 whole entry, looked up): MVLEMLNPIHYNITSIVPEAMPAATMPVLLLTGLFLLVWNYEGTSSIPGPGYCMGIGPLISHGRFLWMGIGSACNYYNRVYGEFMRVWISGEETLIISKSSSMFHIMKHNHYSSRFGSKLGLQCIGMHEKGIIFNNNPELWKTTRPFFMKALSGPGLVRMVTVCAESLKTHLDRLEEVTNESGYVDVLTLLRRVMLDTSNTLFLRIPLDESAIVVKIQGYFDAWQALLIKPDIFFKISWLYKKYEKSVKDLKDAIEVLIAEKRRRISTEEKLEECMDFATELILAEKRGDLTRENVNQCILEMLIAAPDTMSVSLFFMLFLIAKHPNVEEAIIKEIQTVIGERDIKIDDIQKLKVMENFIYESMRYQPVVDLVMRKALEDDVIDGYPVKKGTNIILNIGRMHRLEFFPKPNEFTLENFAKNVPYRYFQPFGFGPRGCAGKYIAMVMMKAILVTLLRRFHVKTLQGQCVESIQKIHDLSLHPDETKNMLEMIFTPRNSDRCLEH
# Chain of Estrogen receptor (Homo sapiens) (P03372 whole entry, looked up): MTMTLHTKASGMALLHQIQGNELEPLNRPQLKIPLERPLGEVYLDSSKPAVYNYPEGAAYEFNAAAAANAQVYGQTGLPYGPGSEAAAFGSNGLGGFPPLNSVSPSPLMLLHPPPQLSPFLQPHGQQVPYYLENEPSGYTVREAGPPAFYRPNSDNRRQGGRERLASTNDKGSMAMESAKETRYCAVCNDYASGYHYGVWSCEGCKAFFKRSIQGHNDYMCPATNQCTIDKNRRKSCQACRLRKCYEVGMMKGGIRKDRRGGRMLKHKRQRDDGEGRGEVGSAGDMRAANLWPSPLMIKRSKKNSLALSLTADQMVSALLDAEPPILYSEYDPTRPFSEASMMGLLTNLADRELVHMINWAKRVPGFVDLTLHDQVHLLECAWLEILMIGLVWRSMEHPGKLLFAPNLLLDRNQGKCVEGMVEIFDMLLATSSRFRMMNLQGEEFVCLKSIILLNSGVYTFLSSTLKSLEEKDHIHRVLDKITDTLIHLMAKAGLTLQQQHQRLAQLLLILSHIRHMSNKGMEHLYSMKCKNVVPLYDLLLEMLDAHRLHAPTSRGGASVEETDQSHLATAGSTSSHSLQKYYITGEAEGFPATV
smiles,measurement,setting,value
Cc1c(Nc2ncccc2C(=O)O)cccc1C(F)(F)F,Potency,[1],2.85 µM (active)
same,outcome,[2],inactive
same,outcome,[3],inactive
same,Potency,[4],inactive
CCOc1ccccc1O,Potency,[1],inactive
same,outcome,[2],inactive
same,outcome,[3],inactive
same,Potency,[4],inactive
same,Potency,[5],inactive
COC(=O)C(C)(C)C,Potency,[1],inactive
same,outcome,[2],inactive
same,outcome,[3],inactive
same,Potency,[4],inactive
same,Potency,[5],inactive
CCOC(=O)CC(O)(CC(=O)OCC)C(=O)OCC,Potency,[1],inactive
same,outcome,[2],inactive
same,Potency,[6],inactive
same,outcome,[3],inactive
same,Potency,[7],inactive
same,Potency,[8],inactive
same,Potency,[9],inactive
same,Potency,[4],inactive
same,Potency,[5],inactive
Clc1nc2ccccc2nc1Cl,Potency,[1],inactive
same,outcome,[2],inactive
same,Potency,[6],inactive
same,outcome,[3],inactive
same,Potency,[7],inactive
same,Potency,[8],inactive
same,Potency,[4],inactive
same,Potency,[5],inactive
O=C(N[C@@H](Cc1ccccc1)[C@@H](O)C(=O)N1C[C@@H](O)[C@@H](O)C1)c1cc2cc(Cl)ccc2[nH]1,Potency,[1],61.1 µM (active)
same,outcome,[2],inactive
same,outcome,[3],inactive
same,Potency,[7],inactive
same,Potency,[9],inactive
same,Potency,[4],inactive
same,Potency,[5],inactive
CC(C)Oc1ccccc1O,Potency,[1],inactive
same,outcome,[2],inactive
same,Potency,[6],inactive
same,outcome,[3],inactive
same,Potency,[7],inactive
same,Potency,[8],inactive
same,Potency,[9],inactive
same,Potency,[4],inactive
same,Potency,[5],inactive
CC(C(=O)O)c1ccc2c(c1)Cc1cccnc1O2 (configuration not stated),Potency,[1],inactive
same,outcome,[2],inactive
same,outcome,[3],inactive
same,Potency,[4],inactive
same,Potency,[5],inactive
O=[N+]([O-])c1cccc(I)c1,Potency,[1],inactive
same,outcome,[2],inactive
same,outcome,[3],inactive
same,Potency,[7],inactive
same,Potency,[8],inactive
same,Potency,[9],inactive
same,Potency,[4],inactive
same,Potency,[5],inactive
O=C(O)c1c2ccccc2cc2ccccc12,Potency,[1],inactive
same,outcome,[2],inactive
same,Potency,[6],inactive
same,Potency,[7],inactive
same,Potency,[8],inactive
same,Potency,[9],inactive
same,Potency,[4],inactive
same,Potency,[5],inactive
O=C(O)c1ccncc1,Potency,[1],inactive
same,outcome,[2],inactive
same,outcome,[3],inactive
same,Potency,[4],inactive
same,Potency,[5],inactive
CC(C)NC(=O)c1ccccc1N,Potency,[1],inactive
same,outcome,[2],inactive
same,outcome,[3],inactive
same,Potency,[7],inactive
same,Potency,[8],inactive
same,Potency,[9],inactive
same,Potency,[4],inactive
same,Potency,[5],inactive
c1ccc(CN(Cc2ccccc2)Cc2ccccc2)cc1,Potency,[1],inactive
same,outcome,[2],inactive
same,outcome,[3],inactive
same,Potency,[4],inactive
same,Potency,[5],inactive
C[Si](C)(C)O[Si](C)(C)O[Si](C)(C)C,Potency,[1],inactive
same,outcome,[2],inactive
same,outcome,[3],inactive
same,Potency,[4],inactive
same,Potency,[5],inactive
S=c1[nH][nH]c(=S)s1,Potency,[1],inactive
same,outcome,[2],inactive
same,outcome,[3],inactive
same,Potency,[7],inactive
same,Potency,[8],inactive
same,Potency,[9],inactive
same,Potency,[4],inactive
same,Potency,[5],inactive
CC1(C)C(=O)NC(=O)N1CO,Potency,[1],inactive
same,outcome,[2],inactive
same,Potency,[6],inactive
same,outcome,[3],inactive
same,Potency,[7],inactive
same,Potency,[9],inactive
same,Potency,[4],inactive
same,Potency,[5],inactive
O=c1[nH]nc(-c2ccc([N+](=O)[O-])o2)o1,Potency,[1],inactive
same,outcome,[2],inactive
same,outcome,[3],inactive
same,Potency,[7],inactive
same,Potency,[8],inactive
same,Potency,[9],inactive
same,Potency,[5],inactive
CCCc1ccc(OC)cc1,outcome,[3],inactive
same,Potency,[7],inactive
same,Potency,[9],inactive
same,Potency,[4],inactive
same,Potency,[5],inactive
Clc1ccccc1-c1nc(-c2ccncc2)no1,Potency,[1],inactive
same,outcome,[2],inactive
same,outcome,[3],inactive
same,Potency,[4],inactive
same,Potency,[5],inactive
O=C(O)c1cccc(C(=O)O)c1C(=O)O,Potency,[1],inactive
same,outcome,[2],inactive
same,Potency,[7],inactive
same,Potency,[8],inactive
same,Potency,[9],inactive
same,Potency,[4],inactive
same,Potency,[5],inactive
NC(=O)c1cc[n+](CC2=C(C(=O)[O-])N3C(=O)[C@@H](NC(=O)Cc4cccs4)[C@H]3SC2)cc1,Potency,[6],inactive
same,outcome,[3],inactive
same,Potency,[7],inactive
same,Potency,[8],inactive
same,Potency,[9],inactive
same,Potency,[4],inactive
same,Potency,[5],inactive
CCCCCCCCS,Potency,[1],inactive
same,outcome,[2],inactive
same,Potency,[7],inactive
same,Potency,[8],inactive
same,Potency,[9],inactive
same,Potency,[4],inactive
same,Potency,[5],inactive
CC1=C(C)C(=O)C(CCCCC#CCCCC#CCO)=C(C)C1=O,Potency,[7],inactive
same,Potency,[9],15 µM (active)
same,Potency,[4],inactive
CC(C)(C)NCC(O)COc1ccc(NC(=O)NC2CCCCC2)cc1 (configuration not stated),outcome,[2],inactive
same,Potency,[6],inactive
same,outcome,[3],inactive
same,Potency,[7],inactive
same,Potency,[4],inactive
same,Potency,[5],inactive
CC(O)C(C)O (configuration not stated),Potency,[1],inactive
same,outcome,[3],inactive
same,Potency,[4],inactive
same,Potency,[5],inactive
C/C=C1\[C@H]2C=C(C)C[C@]1(N)c1ccc(=O)[nH]c1C2,Potency,[1],inactive
same,outcome,[3],inactive
same,Potency,[4],inactive
same,Potency,[5],inactive
NCCOCCOCCN,outcome,[2],inactive
same,outcome,[3],inactive
same,Potency,[4],inactive
same,Potency,[5],inactive
COC(=O)Cc1cccc2ccccc12,outcome,[3],inactive
same,Potency,[7],inactive
same,Potency,[8],inactive
same,Potency,[9],inactive
same,Potency,[4],inactive
same,Potency,[5],inactive
c1ccc(CCNc2nc(-c3ccccc3)cs2)cc1,Potency,[1],inactive
same,outcome,[2],inactive
same,Potency,[7],inactive
same,Potency,[8],0.944 µM (active)
same,Potency,[4],inactive
same,Potency,[5],inactive
Clc1cc(Cl)c2c(c1)N=C1CCCCCN1C2,outcome,[2],inactive
same,outcome,[3],inactive
same,Potency,[7],inactive
same,Potency,[8],23.7 µM (active)
same,Potency,[4],inactive
same,Potency,[5],inactive
C=Cc1ccc(C=C)cc1,Potency,[1],inactive
same,outcome,[2],inactive
same,Potency,[7],inactive
same,Potency,[8],inactive
same,Potency,[9],inactive
same,Potency,[4],inactive
same,Potency,[5],inactive
COc1cc(C)c(Cc2cnc(N)nc2N)cc1OC,Potency,[6],inactive
same,outcome,[3],inactive
same,Potency,[7],inactive
same,Potency,[8],inactive
same,Potency,[9],inactive
same,Potency,[4],inactive
same,Potency,[5],inactive
CC(C)(Cc1c[nH]c2ccccc12)NCC(O)COc1ccccc1C#N (configuration not stated),Potency,[1],23.7 µM (active)
same,outcome,[3],inactive
same,Potency,[4],inactive
same,Potency,[5],inactive
CCCc1nc(C)c2c(=O)[nH]c(-c3cc(S(=O)(=O)N4CCN(CC)CC4)ccc3OCC)nn12,outcome,[3],inactive
same,Potency,[4],inactive
same,Potency,[5],inactive
C=CC(O)CCCCC (configuration not stated),Potency,[1],inactive
same,outcome,[2],inactive
same,outcome,[3],inactive
same,Potency,[4],inactive
same,Potency,[5],inactive
CCCCCCCCCCCCSC#N,outcome,[2],inactive
same,outcome,[3],inactive
same,Potency,[7],inactive
same,Potency,[8],inactive
same,Potency,[9],inactive
same,Potency,[4],inactive
same,Potency,[5],inactive
O=c1c2ccccc2oc2ccccc12,Potency,[1],inactive
same,outcome,[2],inactive
same,Potency,[7],inactive
same,Potency,[8],48.6 µM (active)
same,Potency,[4],inactive
same,Potency,[5],inactive
Cc1c(Cl)cccc1Nc1ccccc1C(=O)O,Potency,[1],13.3 µM (active)
same,outcome,[3],inactive
same,Potency,[7],inactive
same,Potency,[8],inactive
same,Potency,[9],inactive
same,Potency,[4],inactive
same,Potency,[5],inactive
C[C@H](CN1CCCC1)C(=O)c1ccc(C(F)(F)F)cc1,Potency,[1],26.6 µM (active)
same,outcome,[2],inactive
same,outcome,[3],inactive
same,Potency,[5],inactive
N#C[C@@H]1CC(F)(F)CN1C(=O)CNC1CC2CCC(C1)N2c1ncccn1 (some centres not stated),Potency,[6],inactive
same,outcome,[3],inactive
same,Potency,[7],inactive
same,Potency,[8],inactive
same,Potency,[4],inactive
same,Potency,[5],inactive
COc1cccc([C@H](O)C2CCN(CCc3ccc(F)cc3)CC2)c1OC,outcome,[2],inactive
same,outcome,[3],inactive
same,Potency,[7],inactive
same,Potency,[8],inactive
same,Potency,[9],inactive
same,Potency,[4],inactive
same,Potency,[5],inactive
CC(C(=O)O)c1ccc(/C=C2\CCCCC2=O)cc1 (configuration not stated),Potency,[1],inactive
same,outcome,[2],inactive
same,outcome,[3],inactive
same,Potency,[4],inactive
same,Potency,[5],inactive
CC(=O)Oc1cccc2c1C(=O)c1c(OC(C)=O)cc(C(=O)O)cc1C2=O,Potency,[1],inactive
same,outcome,[2],inactive
same,outcome,[3],inactive
same,Potency,[4],inactive
same,Potency,[5],inactive
C[C@]12CCC(=O)C=C1[C@@H]1C[C@@H]1[C@H]1[C@@H]3[C@@H]4C[C@@H]4[C@@]4(CCC(=O)O4)[C@@]3(C)CC[C@@H]12,Potency,[1],21.1 µM (active)
same,outcome,[2],inactive
same,outcome,[3],inactive
same,Potency,[4],inactive
same,Potency,[5],inactive
CCCCCCC/C=C/C=O,outcome,[2],inactive
same,outcome,[3],inactive
same,Potency,[7],inactive
same,Potency,[8],inactive
same,Potency,[9],inactive
same,Potency,[4],inactive
same,Potency,[5],inactive
Cc1nc2sccn2c(=O)c1CCN1CCC(=C(c2ccc(F)cc2)c2ccc(F)cc2)CC1,Potency,[1],26.6 µM (active)
same,Potency,[6],inactive
same,outcome,[3],inactive
same,Potency,[7],inactive
same,Potency,[9],29.8 µM (active)
same,Potency,[4],inactive
same,Potency,[5],inactive
CC(Cc1ccccc1)(NC(=O)CN)c1ccccc1 (configuration not stated),outcome,[2],inactive
same,outcome,[3],inactive
same,Potency,[7],inactive
same,Potency,[8],inactive
same,Potency,[9],inactive
same,Potency,[4],inactive
same,Potency,[5],inactive
COc1cc(CNC(=O)CCCC/C=C/C(C)C)ccc1O,outcome,[2],inactive
same,Potency,[6],inactive
same,outcome,[3],inactive
same,Potency,[7],inactive
same,Potency,[8],inactive
same,Potency,[9],inactive
same,Potency,[4],inactive
COC(=O)c1cc(Cl)ccc1[N+](=O)[O-],Potency,[1],inactive
same,Potency,[6],inactive
same,outcome,[3],inactive
same,Potency,[7],inactive
same,Potency,[8],inactive
same,Potency,[9],inactive
same,Potency,[4],inactive
same,Potency,[5],inactive
CC(C)Cc1nccs1,Potency,[1],inactive
same,outcome,[2],inactive
same,outcome,[3],inactive
same,Potency,[4],inactive
same,Potency,[5],inactive
COc1ccc(/C=C/S(=O)(=O)NC(=O)c2ccc(C)cc2Cl)cc1,Potency,[4],inactive
same,Potency,[5],inactive
O=C(NC1CCN(CCc2c[nH]c3ccccc23)CC1)c1ccccc1,Potency,[1],26.6 µM (active)
same,outcome,[2],inactive
same,outcome,[3],inactive
same,Potency,[5],inactive
CC1=CC(=C(c2ccc(N)cc2)c2ccc(N)cc2)C=CC1=N,Potency,[1],10.6 µM (active)
same,activation,[2],-3.23% [at 8.08 µM]
same,Potency,[7],inactive
same,activation,[8],1.34% [at 8.47 µM]
same,"activity change, negative = inhibition",[9],-25% [at 8.47 µM]
same,Potency,[4],11.9 µM (active)
same,"activity change, negative = cytotoxicity",[4],-20.8% [at 8.47 µM]
same,Potency,[5],8.41 µM (active)
O=C(O)CNc1ccccc1,Potency,[1],inactive
same,outcome,[2],inactive
same,outcome,[3],inactive
same,Potency,[4],inactive
same,Potency,[5],inactive
